From PubChem BioAssay (NCATS)
Records with an inconclusive call do not appear. Activity calls are given as the source filed them. Unless noted, calls come from the whole dose curve; as a rule, active = well fitted curve in the direction sought with a large enough effect; inconclusive = small, poorly fitted or top-dose-only effect, or another doubt; inactive = no such curve, though single readings can be large; an effect the other way counts as inactive or inconclusive.

What was measured:
[1] = molecular target: Thioredoxin reductase 1, cytoplasmic (Rattus norvegicus) (UniProt O89049); experiment: qHTS Assay for Substrates of Mammalian Selenoprotein Thioredoxin Reductase 1 (TrxR1) (AID 488772);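 note: NADPH fluorescence in the first read after selenite addition and not the 8 min delta; series mostly up to about 57 µM; a drop in NADPH fluorescence below the no-compound background marks a TrxR1 substrate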
Chain of Thioredoxin reductase 1, cytoplasmic (Rattus norvegicus) (O89049 whole entry, looked up): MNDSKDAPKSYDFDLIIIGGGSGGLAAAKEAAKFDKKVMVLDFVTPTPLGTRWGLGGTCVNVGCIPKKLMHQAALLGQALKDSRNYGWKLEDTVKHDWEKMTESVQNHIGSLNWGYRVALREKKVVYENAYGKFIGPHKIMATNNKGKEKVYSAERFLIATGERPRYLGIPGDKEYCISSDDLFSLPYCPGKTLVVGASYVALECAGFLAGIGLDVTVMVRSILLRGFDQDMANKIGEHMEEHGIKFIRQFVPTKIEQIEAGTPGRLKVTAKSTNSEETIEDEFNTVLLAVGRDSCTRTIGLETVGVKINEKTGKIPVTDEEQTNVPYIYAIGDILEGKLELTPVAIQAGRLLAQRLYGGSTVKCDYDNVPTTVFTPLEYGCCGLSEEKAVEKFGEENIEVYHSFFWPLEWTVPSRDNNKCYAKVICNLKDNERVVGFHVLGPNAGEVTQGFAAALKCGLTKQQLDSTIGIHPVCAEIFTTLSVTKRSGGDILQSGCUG
Method in brief: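 Quantitative HTS in Tris-HCl buffer at pH 7.5 with EDTA and Tween-20, using rat TrxR1, 400 uM NADPH and 400 uM selenite (final). A fall in initial NADPH fluorescence relative to background marked substrate behaviour.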

[2] = molecular target: Thioredoxin reductase 1, cytoplasmic (Rattus norvegicus) (UniProt O89049); experiment: qHTS Assay for Inhibitors of Mammalian Selenoprotein Thioredoxin Reductase 1 (TrxR1) (AID 488773);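 note: drop in NADPH fluorescence over an 8 min run after selenite addition; series mostly up to about 57 µM; nearly all actives have a fitted effect of over 40% in size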
Method in brief: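 Steps: enzyme (90 nM) plus NADPH (400 uM final), 5 min at ~22 deg C; compound added, 15 min; selenite (400 uM final) added; fluorescence followed for 8 min. Concentration-response curves derived from the normalized delta values.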

[3] = molecular target: Flap endonuclease 1 (Homo sapiens) (UniProt P39748); experiment: qHTS Validation Assay for the Inhibitors of Human Flap endonuclease 1 (FEN1) (AID 488816)
Chain of Flap endonuclease 1 (Homo sapiens) (P39748 whole entry, looked up): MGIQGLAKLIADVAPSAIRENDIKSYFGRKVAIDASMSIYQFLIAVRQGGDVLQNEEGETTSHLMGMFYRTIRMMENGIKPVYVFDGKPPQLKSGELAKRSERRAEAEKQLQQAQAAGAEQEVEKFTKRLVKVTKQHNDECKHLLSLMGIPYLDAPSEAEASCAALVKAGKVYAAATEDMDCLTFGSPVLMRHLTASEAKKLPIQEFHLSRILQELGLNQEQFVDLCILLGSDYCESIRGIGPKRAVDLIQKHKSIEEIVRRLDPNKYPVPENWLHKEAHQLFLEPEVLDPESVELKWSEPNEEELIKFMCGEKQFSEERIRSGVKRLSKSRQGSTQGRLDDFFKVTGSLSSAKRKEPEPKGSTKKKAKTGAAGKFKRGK
Method in brief: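 FEN1, dispensed as a 10 nM reagent, was preincubated with pin-transferred compounds for 15 min at room temperature before substrate was added (50 nM final). Plates were read at 0 and 15 min, and a four-parameter Hill equation was fitted to the concentration-response data.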

[4] = molecular target: M-phase phosphoprotein 8 (Homo sapiens) (UniProt Q99549); experiment: qHTS Validation Assay for Inhibitors for MPP8 Chromodomain Interactions with Methylated Histone Tails (AID 488949); note: top concentration of the series differs between compounds; nearly all actives have a fitted effect of over 55% in size
Method in brief: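 MPP8 (50 nM) was pre-bound to 50 nM biotinylated H3(1-18)K9me3 peptide in PBS pH 7.4 with 0.01% Tween-20. Compounds were then added for 30 min at room temperature, and complex disruption was read by AlphaScreen with streptavidin donor and nickel-chelate acceptor beads.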

[5] = molecular target: Methanococcus maripaludis chaperonin (MmCpn) (UniProt Q6LX38); experiment: High-Throughput Screening for Modulators of Cytosolic Chaperonin Activity: MmCpn Primary Screen (AID 488978);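 note: 50 nM MmCpn enzyme hydrolysing 30 µM ATP at 37 °C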
Chain of Methanococcus maripaludis chaperonin (MmCpn) (Q6LX38 1-543): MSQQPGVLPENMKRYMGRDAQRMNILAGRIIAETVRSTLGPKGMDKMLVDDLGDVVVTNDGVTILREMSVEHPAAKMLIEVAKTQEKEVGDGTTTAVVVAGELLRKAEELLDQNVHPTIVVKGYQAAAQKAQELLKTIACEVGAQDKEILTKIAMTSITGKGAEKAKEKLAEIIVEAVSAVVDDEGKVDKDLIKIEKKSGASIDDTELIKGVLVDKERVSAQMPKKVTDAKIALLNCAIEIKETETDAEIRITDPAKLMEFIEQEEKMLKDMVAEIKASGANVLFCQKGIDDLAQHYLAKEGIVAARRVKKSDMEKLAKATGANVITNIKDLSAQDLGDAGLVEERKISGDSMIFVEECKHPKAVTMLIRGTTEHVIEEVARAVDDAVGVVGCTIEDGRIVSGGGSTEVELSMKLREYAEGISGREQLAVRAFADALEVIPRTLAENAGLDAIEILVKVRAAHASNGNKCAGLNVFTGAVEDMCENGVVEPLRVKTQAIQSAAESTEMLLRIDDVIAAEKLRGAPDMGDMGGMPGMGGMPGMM
Method in brief: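 MmCpn at 50 nM final was preincubated 5 min at RT with compound. ATP was then added at 30 uM final for 10 min at 37 C. ADP formed was detected by Transcreener HTRF (665/590 nm).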

[6] = molecular target: D(1A) dopamine receptor (Homo sapiens) (UniProt P21728); experiment: HTS Assay for Allosteric Agonists of the Human D1 Dopamine Receptor: Primary Screen for Agonists (AID 488981)
Chain of D(1A) dopamine receptor (Homo sapiens) (P21728 whole entry, looked up): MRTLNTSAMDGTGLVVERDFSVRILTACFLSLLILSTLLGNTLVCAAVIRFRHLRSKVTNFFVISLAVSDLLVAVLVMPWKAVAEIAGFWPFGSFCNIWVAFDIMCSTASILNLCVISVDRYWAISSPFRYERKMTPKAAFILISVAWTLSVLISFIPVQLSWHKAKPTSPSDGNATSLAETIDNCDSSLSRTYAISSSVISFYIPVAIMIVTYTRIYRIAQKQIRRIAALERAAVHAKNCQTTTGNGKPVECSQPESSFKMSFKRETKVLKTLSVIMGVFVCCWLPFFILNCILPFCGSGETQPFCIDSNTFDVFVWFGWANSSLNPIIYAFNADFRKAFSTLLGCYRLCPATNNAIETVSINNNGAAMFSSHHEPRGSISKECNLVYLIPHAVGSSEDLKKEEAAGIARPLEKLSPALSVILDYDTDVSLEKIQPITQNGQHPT
Method in brief: (§1)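 Tetracycline-induced HEK293 T-REx cells force-coupled to calcium signalling were incubated overnight at 30 C and dye-loaded at room temperature. Calcium flux over 180 s after compound addition flagged agonists; a further 180 s read after EC20 dopamine flagged potentiators.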

[7] = molecular target: D(1A) dopamine receptor (Homo sapiens) (UniProt P21728); experiment: HTS Assay for Allosteric Agonists of the Human D1 Dopamine Receptor: Primary Screen for Potentiators (AID 488982)
Method in brief: as §1

[8] = molecular target: D(1A) dopamine receptor (Homo sapiens) (UniProt P21728); experiment: HTS Assay for Allosteric Agonists of the Human D1 Dopamine Receptor: Primary Screen for Antagonists (AID 488983);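 note: calcium flux response to an EC80 dopamine challenge measured with no-wash dye; nearly all actives have a fitted effect of over 65% in size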
Method in brief: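 Screening of inducible HEK293 T-REx D1 cells: compound first, EC80 dopamine 180 s later, each phase read kinetically for calcium over 180 s.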

[9] = Validation screen for small molecules that induce genotoxicity in human embryonic kidney (HEK293T) cells expressing luciferase-tagged ELG1 (AID 493106)
Method in brief: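 Reporter-gene quantitative HTS in HEK293T cells carrying luciferase-tagged ELG1, whose level climbs under genotoxic stress. Compound exposure lasts 16 hr at 37 °C before luciferase detection.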

[10] = qHTS for Inhibitors of Cell Surface uPA Generation: Validation Assay (AID 493164);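 note: RAW 264.7 macrophage cells exposed to compound for 18 h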
Method in brief: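 RAW 264.7, 4000 cells/well, o/n plating; cpd 7-pt 1:5 dilution 2.45 nM–38.3 uM final; 18 h, 37 C/5% CO2; ATP-Lite, 5 s luminescence exposure.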

[11] = molecular target: Peptidyl-prolyl cis-trans isomerase NIMA-interacting 1 (Homo sapiens) (UniProt Q13526); experiment: qHTS Validation Assay to Find Inhibitors of Pin1 (AID 504536; active = well fitted inhibition curve with a large enough effect in the polarisation, with a control signal flat, not every such curve was filed as active; the % refers to the polarisation)
Chain of Peptidyl-prolyl cis-trans isomerase NIMA-interacting 1 (Homo sapiens) (Q13526 whole entry, looked up): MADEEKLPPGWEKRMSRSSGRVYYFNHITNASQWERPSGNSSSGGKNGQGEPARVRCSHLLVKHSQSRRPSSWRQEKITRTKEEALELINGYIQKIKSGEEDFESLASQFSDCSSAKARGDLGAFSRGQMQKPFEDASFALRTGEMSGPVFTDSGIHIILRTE
Method in brief: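 Fluorescence polarization competition: compounds (titration) displace HiFluor-488-labeled Pin1-1b peptide from Pin1 (0.3 uM final) in pH 7.5 HEPES buffer with DTT, 10 min at room temperature; %Activity normalized to no-enzyme wells, curves fitted.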

[12] = molecular target: Phosphoglycerate kinase, glycosomal (Trypanosoma brucei brucei) (UniProt P07378); experiment: qHTS Validation Assay to Find Inhibitors of Phosphoglycerate Kinase (AID 504547)
Chain of Phosphoglycerate kinase, glycosomal (Trypanosoma brucei brucei) (P07378 whole entry, looked up): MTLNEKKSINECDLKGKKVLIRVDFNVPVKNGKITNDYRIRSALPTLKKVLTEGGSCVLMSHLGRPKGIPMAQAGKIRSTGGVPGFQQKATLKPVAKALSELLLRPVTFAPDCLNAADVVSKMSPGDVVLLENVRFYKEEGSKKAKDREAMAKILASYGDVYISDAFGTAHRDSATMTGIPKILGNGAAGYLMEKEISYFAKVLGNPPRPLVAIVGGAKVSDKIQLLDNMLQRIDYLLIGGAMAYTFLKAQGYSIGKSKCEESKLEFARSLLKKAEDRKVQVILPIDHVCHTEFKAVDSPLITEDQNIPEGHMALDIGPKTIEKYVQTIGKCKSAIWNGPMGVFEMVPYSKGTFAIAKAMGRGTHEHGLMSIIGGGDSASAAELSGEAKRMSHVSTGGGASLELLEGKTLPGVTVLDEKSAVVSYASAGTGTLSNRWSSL
Method in brief: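 Substrate/PGK mix plus compound; reaction started with GAPDH (100nM final) to form 1,3-BPG; 60 min RT; Kinase-Glo Plus 10 min; luminescence. TEA 100mM pH 7.6, MgCl2 5mM, Tween-20 0.01%.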

[13] = molecular target: phosphoglycerate mutase (Leishmania major) (UniProt Q4Q090); experiment: qHTS Validation Assay to Find Inhibitors of Phosphoglycerate Mutase (AID 504548); note: series mostly up to about 58 µM
Chain of phosphoglycerate mutase (Leishmania major) (Q4Q090 1-553): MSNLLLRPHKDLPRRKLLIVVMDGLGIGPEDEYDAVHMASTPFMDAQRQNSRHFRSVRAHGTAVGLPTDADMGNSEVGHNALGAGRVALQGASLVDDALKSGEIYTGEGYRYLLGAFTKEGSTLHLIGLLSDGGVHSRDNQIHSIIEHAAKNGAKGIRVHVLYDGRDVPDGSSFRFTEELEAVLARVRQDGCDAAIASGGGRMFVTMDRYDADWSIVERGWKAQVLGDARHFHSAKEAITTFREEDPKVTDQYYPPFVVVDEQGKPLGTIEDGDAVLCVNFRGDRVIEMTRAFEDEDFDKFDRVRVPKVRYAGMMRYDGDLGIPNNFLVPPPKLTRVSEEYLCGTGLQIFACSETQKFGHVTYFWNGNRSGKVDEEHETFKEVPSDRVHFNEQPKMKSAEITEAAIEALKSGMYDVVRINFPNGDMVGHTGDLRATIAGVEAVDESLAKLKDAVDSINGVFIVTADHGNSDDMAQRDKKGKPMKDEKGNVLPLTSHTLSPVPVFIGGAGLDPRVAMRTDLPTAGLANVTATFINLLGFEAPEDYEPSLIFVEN
Method in brief: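 Luminescent end-point read-out via Kinase-GloPlus after a 10-minute development. Reaction: 1.25nM Leishmania major PGAM with substrate and compound, 45 minutes at room temperature in TEA buffer (pH 7.6) with MgCl2 and Tween-20.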

[14] = molecular target: Ubiquitin carboxyl-terminal hydrolase 1 (Homo sapiens) (UniProt O94782); experiment: Inhibitors of USP1/UAF1: Pilot qHTS (AID 504865);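 note: rhodamine fluorescence freed from ubiquitin-rhodamine substrate followed over time; top concentration of the series differs between compounds; nearly all actives have a fitted effect of over 35% in size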
Chain of Ubiquitin carboxyl-terminal hydrolase 1 (Homo sapiens) (O94782 whole entry, looked up): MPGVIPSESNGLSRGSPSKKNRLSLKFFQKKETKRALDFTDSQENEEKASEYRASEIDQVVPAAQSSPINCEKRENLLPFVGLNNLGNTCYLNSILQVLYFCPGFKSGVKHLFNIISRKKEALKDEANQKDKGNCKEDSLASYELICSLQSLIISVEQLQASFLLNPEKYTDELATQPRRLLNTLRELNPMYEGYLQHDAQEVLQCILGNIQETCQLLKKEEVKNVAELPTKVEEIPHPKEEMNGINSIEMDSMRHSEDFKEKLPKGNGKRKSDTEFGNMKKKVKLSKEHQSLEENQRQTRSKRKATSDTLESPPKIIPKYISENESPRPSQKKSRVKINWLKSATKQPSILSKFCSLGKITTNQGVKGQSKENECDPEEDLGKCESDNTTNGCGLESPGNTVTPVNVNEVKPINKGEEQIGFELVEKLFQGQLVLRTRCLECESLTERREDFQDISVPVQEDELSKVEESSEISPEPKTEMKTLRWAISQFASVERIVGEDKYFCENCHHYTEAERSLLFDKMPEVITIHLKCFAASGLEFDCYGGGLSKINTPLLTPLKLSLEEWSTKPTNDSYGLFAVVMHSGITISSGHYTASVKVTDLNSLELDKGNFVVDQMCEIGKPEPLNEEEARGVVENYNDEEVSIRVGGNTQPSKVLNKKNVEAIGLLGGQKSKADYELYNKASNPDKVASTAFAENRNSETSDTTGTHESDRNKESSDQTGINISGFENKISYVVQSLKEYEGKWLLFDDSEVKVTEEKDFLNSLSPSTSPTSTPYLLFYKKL
Method in brief: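 USP1/UAF1 complex at 1 nM preincubated 15 min at room temperature with compound, then Ub-Rho substrate added at 150 nM final. Fluorescence (480/540 nm) read kinetically in 50 mM HEPES pH 7.8, 0.5 mM EDTA, 1 mM TCEP, 0.1 mg/ml BSA, 0.01% Tween-20.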

[15] = molecular target: Glutaminase kidney isoform, mitochondrial (Homo sapiens) (UniProt O94925); experiment: qHTS for Inhibitors of Glutaminase (GLS): LOPAC Validation (AID 624146);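 note: glutamate product detected by oxidase and peroxidase coupled Amplex red fluorescence gain; series mostly up to about 46 µM; nearly all actives have a fitted effect of over 60% in size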
Chain of Glutaminase kidney isoform, mitochondrial (Homo sapiens) (O94925 whole entry, looked up, canonical isoform): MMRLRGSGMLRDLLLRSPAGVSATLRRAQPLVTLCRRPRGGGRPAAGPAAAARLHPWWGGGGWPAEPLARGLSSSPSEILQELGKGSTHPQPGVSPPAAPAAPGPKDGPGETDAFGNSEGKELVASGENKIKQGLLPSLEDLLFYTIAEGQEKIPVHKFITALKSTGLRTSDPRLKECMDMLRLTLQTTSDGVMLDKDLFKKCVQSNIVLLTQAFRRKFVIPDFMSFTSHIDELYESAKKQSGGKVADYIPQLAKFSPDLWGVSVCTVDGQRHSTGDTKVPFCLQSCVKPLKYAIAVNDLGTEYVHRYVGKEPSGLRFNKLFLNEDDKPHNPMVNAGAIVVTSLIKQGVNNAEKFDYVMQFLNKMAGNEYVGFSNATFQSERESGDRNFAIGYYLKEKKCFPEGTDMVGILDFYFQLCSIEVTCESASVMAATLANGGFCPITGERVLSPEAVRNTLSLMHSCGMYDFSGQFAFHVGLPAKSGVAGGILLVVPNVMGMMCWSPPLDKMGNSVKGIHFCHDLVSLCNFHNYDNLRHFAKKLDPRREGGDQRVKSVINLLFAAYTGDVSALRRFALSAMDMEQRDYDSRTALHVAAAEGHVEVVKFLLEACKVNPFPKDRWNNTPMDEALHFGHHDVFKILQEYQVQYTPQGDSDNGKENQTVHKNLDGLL
Method in brief: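 Human kidney-isoform GLS in 45 mM KH2PO4 pH 8.2, 0.02% Tween-20, with compound, started with 1mM L-Glutamine (added stock). Glutamate oxidase/HRP/Amplex red coupled fluorescence read at start and after 30 min at RT.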

[16] = qHTS of Trypanosoma Brucei Inhibitors: LOPAC Validation (AID 624147)
Method in brief: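 Screened from lowest to highest concentration, compounds were pinned into TbPYK/substrate mixtures, and ADP (130 uM final) was added. Plates sat at room temperature for 45 min prior to Kinase-Glo Plus detection by luminescence.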

[17] = molecular target: Glucagon-like peptide 1 receptor (Homo sapiens) (UniProt P43220); experiment: qHTS of GLP-1 Receptor Agonists: LOPAC Validation (AID 624148);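 note: higher luminescence signal means agonism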
Chain of Glucagon-like peptide 1 receptor (Homo sapiens) (P43220 whole entry, looked up): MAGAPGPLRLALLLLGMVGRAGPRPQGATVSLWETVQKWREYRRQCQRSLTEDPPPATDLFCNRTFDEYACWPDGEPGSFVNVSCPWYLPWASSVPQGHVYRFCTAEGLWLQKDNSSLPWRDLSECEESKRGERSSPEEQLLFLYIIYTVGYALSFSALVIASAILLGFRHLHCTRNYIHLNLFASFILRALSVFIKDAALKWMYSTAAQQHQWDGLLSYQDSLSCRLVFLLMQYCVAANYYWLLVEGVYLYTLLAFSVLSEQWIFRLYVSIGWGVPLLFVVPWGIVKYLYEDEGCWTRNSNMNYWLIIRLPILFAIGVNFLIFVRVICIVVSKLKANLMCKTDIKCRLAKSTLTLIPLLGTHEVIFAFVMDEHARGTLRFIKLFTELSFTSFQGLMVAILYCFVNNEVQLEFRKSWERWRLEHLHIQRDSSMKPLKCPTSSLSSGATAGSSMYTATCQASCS
Method in brief: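 HEK293 cells stably co-expressing a cAMP-responsive luciferase reporter and a hypersensitive GLP-1R were plated 12 h at 37 °C and exposed to compounds for 4-6 hr at 37 °C, 5% CO2. Luminescence was read 12 min after adding detection reagent.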

[18] = qHTS of Nrf2 Activators: LOPAC Validation (AID 624149)
Method in brief: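 ARE reporter activation measured in AREc32 firefly luciferase cells after 24 hr compound exposure; Steady-Glo luminescence.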

[19] = HTS Assay for Allosteric Antagonists of the Human D2 Dopamine Receptor: Hit Validation in HTRF (AID 624455);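 note: stable D1 dopamine receptor cell line scored for blocking the D1 response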
Method in brief: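 Signal from an HTRF read-out in D1-expressing stable cells gave hit activity as inhibition of the D1 response.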

Measured: Potency

CC[C@@H](CO)Nc1nc(NCc2ccccc2)c2ncn(C(C)C)c2n1
inactive: all assays above
